Source: publication PMC7862700, “An all-to-all approach to the identification of sequence-specific readers for epigenetic DNA modifications on cytosine”

How the values were obtained:
Assay in all cases: DAPPL (digital affinity profiling via proximity ligation, sequencing); 10 mM Tris-HCl pH 7.5, 50 mM NaCl, 1 mM DTT, 4% glycerol, room temperature, 30 min; GST-TFs on glutathione beads, 16-mer random dsDNA library, 0.1% formaldehyde crosslink after washing; high values mean tight binding
FEV = target: T1, FEV (Homo sapiens, UniProt Q99581 1-238); conditions: protein: recombinant; tags: N-terminal GST; dsDNA, one strand shown
T1 sequence: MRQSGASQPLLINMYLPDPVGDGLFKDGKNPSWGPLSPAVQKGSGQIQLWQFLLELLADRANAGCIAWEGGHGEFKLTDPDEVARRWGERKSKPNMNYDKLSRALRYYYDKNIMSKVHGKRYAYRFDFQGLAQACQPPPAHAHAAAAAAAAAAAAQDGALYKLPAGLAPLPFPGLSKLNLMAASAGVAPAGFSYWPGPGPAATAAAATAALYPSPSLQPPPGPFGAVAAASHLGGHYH
How it was run: (§1)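 Binding signal is defined as a hexamer's read frequency for one factor over its frequency for the tag-only sample. To obtain reads, GST-fused human transcription factors were expressed in yeast, captured on glutathione beads, barcoded with DNA and pooled with that sample. Pools met 200 nmole of a 16-mer random double-stranded DNA library in Tris/NaCl/DTT/glycerol buffer for 30 min at room temperature before washing, 0.1% formaldehyde crosslinking, proximity ligation (BsaI/T4 ligase, 1 h, 37 °C), PCR and Illumina NextSeq500 sequencing.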

ETV5 = ETV5 (Homo sapiens, UniProt P41161 1-510); conditions: protein: recombinant; tags: N-terminal GST; dsDNA, one strand shown
ETV5, sequence (P41161 whole entry): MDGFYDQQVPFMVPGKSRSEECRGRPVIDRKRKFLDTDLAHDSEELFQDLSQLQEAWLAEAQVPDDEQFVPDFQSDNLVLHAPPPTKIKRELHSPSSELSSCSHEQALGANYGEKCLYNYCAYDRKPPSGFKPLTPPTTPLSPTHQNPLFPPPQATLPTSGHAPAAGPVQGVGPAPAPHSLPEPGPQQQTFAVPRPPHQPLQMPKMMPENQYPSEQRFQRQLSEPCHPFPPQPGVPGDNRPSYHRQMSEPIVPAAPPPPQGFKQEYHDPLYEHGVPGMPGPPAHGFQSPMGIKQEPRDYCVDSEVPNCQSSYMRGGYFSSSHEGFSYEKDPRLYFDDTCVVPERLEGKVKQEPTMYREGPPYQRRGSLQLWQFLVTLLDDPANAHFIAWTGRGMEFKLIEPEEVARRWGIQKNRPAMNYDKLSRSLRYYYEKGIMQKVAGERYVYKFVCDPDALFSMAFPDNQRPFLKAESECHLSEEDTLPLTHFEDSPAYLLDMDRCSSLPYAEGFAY
How it was run: as §1

HSF1 = HSF1 (Homo sapiens, UniProt Q00613 1-529); conditions: protein: recombinant; tags: N-terminal GST; chain copies: 3; dsDNA, one strand shown
HSF1, sequence (Q00613 whole entry): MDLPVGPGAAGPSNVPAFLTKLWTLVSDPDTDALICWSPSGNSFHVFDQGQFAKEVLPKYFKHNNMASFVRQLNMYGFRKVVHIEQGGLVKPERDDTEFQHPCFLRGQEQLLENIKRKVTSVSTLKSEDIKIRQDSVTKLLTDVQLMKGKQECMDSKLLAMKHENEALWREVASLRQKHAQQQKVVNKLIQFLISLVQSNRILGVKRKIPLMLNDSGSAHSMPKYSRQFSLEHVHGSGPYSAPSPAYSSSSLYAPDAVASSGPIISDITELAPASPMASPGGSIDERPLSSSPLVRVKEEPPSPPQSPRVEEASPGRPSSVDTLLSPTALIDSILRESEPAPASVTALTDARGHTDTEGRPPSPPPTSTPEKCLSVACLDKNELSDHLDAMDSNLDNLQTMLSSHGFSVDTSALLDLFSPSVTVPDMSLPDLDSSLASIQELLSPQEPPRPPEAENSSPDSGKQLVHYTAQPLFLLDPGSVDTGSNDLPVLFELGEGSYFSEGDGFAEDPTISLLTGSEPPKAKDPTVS
How it was run: as §1

SPIC = target: T2, SPIC (Homo sapiens, UniProt Q8N5J4 1-248); conditions: protein: recombinant; tags: N-terminal GST; dsDNA, one strand shown
T2 sequence: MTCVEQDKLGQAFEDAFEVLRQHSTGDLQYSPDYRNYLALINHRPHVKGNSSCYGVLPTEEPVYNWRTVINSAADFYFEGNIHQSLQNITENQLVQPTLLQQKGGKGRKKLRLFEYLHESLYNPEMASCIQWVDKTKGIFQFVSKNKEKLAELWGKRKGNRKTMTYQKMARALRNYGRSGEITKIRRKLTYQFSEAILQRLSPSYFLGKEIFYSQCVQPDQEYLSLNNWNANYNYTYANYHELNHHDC
How it was run: as §1

ELF4 = ELF4 (Homo sapiens, UniProt Q99607 1-663); conditions: protein: recombinant; tags: N-terminal GST; dsDNA, one strand shown
ELF4, sequence (Q99607 whole entry): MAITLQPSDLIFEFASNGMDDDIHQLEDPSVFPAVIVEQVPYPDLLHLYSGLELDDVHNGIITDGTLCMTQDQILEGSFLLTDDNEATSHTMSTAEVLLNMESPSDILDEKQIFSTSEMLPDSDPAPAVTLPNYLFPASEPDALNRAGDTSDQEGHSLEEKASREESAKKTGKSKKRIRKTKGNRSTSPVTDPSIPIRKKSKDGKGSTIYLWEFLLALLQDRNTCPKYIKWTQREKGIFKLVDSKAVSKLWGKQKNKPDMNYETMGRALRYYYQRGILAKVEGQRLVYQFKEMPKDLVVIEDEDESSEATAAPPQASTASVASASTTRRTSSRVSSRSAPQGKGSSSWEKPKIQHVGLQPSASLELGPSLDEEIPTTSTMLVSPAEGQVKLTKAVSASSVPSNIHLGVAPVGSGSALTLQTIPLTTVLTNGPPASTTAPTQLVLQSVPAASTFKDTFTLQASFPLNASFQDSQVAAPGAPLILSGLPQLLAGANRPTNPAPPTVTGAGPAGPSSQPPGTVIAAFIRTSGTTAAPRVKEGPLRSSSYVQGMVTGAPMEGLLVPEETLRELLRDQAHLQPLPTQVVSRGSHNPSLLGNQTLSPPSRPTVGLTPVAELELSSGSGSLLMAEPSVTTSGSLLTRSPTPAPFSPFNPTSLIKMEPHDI
How it was run: as §1

ELK4 = target: T3, ELK4 (Homo sapiens, UniProt P28324-2 1-405); conditions: protein: recombinant; tags: N-terminal GST; dsDNA, one strand shown
T3 sequence: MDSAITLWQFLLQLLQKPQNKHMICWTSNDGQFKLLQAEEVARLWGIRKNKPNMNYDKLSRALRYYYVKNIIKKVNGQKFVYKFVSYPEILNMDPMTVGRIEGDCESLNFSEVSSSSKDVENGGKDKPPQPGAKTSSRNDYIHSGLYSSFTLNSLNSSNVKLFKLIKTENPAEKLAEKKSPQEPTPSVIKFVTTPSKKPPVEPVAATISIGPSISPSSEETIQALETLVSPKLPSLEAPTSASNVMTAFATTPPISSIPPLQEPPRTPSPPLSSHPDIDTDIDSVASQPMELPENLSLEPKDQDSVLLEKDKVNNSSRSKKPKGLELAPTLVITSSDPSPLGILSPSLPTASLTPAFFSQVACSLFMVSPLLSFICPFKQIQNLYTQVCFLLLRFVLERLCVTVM
How it was run: as §1

ETV2 = target: T4, ETV2 (Homo sapiens, UniProt O00321 1-342); conditions: protein: recombinant; tags: N-terminal GST; dsDNA, one strand shown
T4 sequence: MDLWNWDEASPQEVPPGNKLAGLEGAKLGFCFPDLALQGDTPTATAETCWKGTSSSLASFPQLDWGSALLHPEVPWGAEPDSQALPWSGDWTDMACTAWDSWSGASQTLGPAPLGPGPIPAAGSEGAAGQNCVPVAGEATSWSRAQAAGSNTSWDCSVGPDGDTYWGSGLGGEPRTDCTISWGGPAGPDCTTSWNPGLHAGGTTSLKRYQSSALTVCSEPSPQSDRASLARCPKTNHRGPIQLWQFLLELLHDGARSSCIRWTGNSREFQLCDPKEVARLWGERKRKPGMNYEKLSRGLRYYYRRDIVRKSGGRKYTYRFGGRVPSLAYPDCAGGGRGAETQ
How it was run: as §1

ELF3 = target: T5, ELF3 (Homo sapiens, UniProt P78545 1-371); conditions: protein: recombinant; tags: N-terminal GST; dsDNA, one strand shown
T5 sequence: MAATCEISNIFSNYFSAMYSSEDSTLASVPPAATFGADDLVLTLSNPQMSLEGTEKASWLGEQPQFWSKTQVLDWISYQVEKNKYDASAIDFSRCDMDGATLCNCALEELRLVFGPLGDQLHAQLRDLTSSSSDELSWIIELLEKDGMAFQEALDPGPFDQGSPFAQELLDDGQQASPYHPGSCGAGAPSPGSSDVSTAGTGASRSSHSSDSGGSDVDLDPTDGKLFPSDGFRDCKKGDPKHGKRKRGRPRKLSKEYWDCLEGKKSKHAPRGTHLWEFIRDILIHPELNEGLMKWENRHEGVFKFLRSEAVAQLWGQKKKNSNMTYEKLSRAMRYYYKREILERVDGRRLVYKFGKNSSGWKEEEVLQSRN
How it was run: as §1

CRX = CRX (Homo sapiens, UniProt O43186 1-299); conditions: protein: recombinant; tags: N-terminal GST; dsDNA, one strand shown
CRX, sequence (O43186 whole entry): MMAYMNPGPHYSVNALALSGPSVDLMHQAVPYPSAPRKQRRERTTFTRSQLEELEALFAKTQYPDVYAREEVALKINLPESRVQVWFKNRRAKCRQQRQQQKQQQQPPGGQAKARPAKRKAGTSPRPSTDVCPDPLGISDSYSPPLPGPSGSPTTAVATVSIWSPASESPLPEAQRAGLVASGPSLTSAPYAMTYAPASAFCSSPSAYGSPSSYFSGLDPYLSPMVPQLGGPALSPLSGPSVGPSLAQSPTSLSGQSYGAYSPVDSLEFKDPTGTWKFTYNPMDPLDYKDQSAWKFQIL
How it was run: as §1

ETV1 = ETV1 (Homo sapiens, UniProt P50549 1-477); conditions: protein: recombinant; tags: N-terminal GST; dsDNA, one strand shown
ETV1, sequence (P50549 whole entry): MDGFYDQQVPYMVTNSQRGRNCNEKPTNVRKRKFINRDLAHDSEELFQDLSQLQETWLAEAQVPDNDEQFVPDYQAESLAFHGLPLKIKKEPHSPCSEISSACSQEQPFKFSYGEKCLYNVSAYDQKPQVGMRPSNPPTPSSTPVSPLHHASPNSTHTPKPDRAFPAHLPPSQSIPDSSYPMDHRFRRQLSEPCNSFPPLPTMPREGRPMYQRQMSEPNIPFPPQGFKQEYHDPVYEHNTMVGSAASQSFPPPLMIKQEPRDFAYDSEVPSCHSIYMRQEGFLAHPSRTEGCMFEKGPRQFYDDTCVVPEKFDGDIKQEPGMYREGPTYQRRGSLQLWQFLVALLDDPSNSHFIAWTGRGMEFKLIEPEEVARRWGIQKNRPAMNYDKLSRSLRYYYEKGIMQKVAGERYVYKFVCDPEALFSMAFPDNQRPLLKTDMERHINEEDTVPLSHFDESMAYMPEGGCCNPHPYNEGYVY
How it was run: as §1

ERF = target: T6, ERF (Homo sapiens, UniProt P50548 1-548); conditions: protein: recombinant; tags: N-terminal GST; dsDNA, one strand shown
T6 sequence: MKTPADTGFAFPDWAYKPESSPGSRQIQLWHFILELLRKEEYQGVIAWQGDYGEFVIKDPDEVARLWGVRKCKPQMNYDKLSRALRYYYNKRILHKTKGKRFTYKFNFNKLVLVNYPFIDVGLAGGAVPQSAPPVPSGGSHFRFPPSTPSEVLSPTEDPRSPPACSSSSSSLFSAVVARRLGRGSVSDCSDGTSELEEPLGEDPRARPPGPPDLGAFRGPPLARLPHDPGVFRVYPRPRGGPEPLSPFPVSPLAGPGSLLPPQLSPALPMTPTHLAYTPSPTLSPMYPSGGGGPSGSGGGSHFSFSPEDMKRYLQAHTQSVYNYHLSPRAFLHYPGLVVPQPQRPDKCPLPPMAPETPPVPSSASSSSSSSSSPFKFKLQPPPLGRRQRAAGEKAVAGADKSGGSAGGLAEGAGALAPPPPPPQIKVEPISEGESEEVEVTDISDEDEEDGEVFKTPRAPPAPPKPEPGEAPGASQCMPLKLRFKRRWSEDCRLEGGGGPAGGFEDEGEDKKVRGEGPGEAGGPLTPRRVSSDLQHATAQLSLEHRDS
How it was run: as §1

ETV3L = target: T7, ETV3L (Homo sapiens, UniProt Q6ZN32 1-361); conditions: protein: recombinant; tags: N-terminal GST; dsDNA, one strand shown
T7 sequence: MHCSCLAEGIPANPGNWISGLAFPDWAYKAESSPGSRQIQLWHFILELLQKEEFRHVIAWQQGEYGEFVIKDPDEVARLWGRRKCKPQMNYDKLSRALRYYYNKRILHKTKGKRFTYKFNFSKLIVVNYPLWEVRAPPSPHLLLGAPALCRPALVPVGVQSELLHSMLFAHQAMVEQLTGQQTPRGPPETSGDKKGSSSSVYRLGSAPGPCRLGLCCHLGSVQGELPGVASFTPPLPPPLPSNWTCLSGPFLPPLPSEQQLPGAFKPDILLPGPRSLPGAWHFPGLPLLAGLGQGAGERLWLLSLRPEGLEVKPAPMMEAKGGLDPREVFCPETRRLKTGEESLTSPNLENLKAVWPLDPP
How it was run: as §1

ETS2 = target: T8, ETS2 (Homo sapiens, UniProt P15036 1-469); conditions: protein: recombinant; tags: N-terminal GST; dsDNA, one strand shown
T8 sequence: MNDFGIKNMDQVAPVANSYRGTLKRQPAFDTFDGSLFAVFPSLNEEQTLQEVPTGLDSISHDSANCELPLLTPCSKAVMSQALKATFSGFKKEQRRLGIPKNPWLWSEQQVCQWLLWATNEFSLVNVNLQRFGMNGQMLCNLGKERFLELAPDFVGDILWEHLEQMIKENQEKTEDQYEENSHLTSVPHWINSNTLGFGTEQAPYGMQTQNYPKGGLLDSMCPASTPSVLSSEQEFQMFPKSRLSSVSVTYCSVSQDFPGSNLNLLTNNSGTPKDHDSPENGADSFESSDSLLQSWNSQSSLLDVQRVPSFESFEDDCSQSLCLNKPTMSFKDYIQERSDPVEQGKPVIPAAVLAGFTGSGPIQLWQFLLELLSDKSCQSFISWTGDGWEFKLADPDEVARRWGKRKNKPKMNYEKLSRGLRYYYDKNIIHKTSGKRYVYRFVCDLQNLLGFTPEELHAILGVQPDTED
How it was run: as §1

SPDEF = target: T9, SPDEF (Homo sapiens, UniProt O95238 1-335); conditions: protein: recombinant; tags: N-terminal GST; dsDNA, one strand shown
T9 sequence: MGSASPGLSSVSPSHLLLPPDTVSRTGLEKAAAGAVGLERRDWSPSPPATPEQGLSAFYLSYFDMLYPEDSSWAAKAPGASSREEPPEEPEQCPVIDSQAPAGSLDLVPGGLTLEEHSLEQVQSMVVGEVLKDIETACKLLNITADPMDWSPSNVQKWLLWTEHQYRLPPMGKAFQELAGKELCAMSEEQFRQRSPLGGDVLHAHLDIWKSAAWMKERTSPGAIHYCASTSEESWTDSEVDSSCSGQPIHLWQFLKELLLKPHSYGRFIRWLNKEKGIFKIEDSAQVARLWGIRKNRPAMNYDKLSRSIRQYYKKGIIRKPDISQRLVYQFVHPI
How it was run: as §1

ETV7 = target: T10, ETV7 (Homo sapiens, UniProt Q9Y603 1-341); conditions: protein: recombinant; tags: N-terminal GST; dsDNA, one strand shown
T10 sequence: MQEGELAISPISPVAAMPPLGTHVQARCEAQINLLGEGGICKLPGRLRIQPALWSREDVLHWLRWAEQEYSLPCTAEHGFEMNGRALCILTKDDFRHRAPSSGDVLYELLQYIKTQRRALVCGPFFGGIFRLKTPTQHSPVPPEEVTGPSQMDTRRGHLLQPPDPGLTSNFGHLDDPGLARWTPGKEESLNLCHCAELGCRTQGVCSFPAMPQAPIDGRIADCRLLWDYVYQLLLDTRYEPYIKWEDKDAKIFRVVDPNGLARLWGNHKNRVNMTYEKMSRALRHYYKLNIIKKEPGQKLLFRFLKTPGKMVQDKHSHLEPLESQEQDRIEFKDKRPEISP
How it was run: as §1

ELF5 = target: T11, ELF5 (Homo sapiens, UniProt Q9UKW6-2 1-255); conditions: protein: recombinant; tags: N-terminal GST; dsDNA, one strand shown
T11 sequence: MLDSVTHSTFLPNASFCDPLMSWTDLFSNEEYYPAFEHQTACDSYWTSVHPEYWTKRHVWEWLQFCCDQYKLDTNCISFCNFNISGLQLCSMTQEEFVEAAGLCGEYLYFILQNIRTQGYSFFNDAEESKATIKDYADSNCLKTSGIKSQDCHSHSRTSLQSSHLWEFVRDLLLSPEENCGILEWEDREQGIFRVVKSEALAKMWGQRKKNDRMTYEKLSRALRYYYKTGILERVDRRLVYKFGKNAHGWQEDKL
How it was run: as §1

ETV3 = target: T12, ETV3 (Homo sapiens, UniProt P41162-2 1-143); conditions: protein: recombinant; tags: N-terminal GST; dsDNA, one strand shown
T12 sequence: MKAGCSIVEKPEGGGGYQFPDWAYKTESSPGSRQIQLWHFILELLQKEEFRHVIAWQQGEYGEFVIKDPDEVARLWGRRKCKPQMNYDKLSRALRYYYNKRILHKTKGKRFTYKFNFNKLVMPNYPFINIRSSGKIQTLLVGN
How it was run: as §1

ETV6 = ETV6 (Homo sapiens, UniProt P41212 1-452); conditions: protein: recombinant; tags: N-terminal GST; dsDNA, one strand shown
ETV6, sequence (P41212 whole entry): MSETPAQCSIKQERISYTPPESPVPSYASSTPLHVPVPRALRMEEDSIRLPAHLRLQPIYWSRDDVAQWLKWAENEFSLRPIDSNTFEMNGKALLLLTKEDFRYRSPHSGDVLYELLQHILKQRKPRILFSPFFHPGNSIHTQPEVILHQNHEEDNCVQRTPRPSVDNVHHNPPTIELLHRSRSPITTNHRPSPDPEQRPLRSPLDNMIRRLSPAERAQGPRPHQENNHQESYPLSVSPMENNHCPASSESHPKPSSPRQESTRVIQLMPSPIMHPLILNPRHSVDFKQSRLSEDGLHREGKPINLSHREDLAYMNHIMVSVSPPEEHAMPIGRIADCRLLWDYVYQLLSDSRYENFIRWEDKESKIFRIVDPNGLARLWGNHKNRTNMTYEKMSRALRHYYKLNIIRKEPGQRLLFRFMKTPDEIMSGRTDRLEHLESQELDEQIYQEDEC
How it was run: as §1

Question: Which binding signal (FEV) does the source give for TAATTC here?
Answer: 1.36 fold enrichment (6-mer frequency, TF over GST control)

Question: What about the binding signal (ETV5) of the same sequence?
Answer: 1.44 fold enrichment (6-mer frequency, TF over GST control)

Question: What about the binding signal (HSF1) of the same sequence?
Answer: 2.33 fold enrichment (6-mer frequency, TF over GST control)

Question: What about the binding signal (SPIC) of the same sequence?
Answer: 1.44 fold enrichment (6-mer frequency, TF over GST control)

Question: What about the binding signal (ELF4) of the same sequence?
Answer: 1.48 fold enrichment (6-mer frequency, TF over GST control)

Question: And the binding signal (ELK4)?
Answer: 1.3 fold enrichment (6-mer frequency, TF over GST control)

Question: What about the binding signal (ETV2) of the same sequence?
Answer: 1.51 fold enrichment (6-mer frequency, TF over GST control)

Question: What about the binding signal (ELF3) of the same sequence?
Answer: 1.29 fold enrichment (6-mer frequency, TF over GST control)

Question: And the binding signal (CRX)?
Answer: 3.05 fold enrichment (6-mer frequency, TF over GST control)

Question: And the binding signal (ETV1)?
Answer: 1.4 fold enrichment (6-mer frequency, TF over GST control)

Question: What about the binding signal (ERF) of the same sequence?
Answer: 1.29 fold enrichment (6-mer frequency, TF over GST control)

Question: And the binding signal (ETV3L)?
Answer: 1.38 fold enrichment (6-mer frequency, TF over GST control)

Question: And the binding signal (ETS2)?
Answer: 1.48 fold enrichment (6-mer frequency, TF over GST control)

Question: And the binding signal (SPDEF)?
Answer: 1.37 fold enrichment (6-mer frequency, TF over GST control)

Question: And the binding signal (ETV7)?
Answer: 1.38 fold enrichment (6-mer frequency, TF over GST control)

Question: And the binding signal (ELF5)?
Answer: 1.41 fold enrichment (6-mer frequency, TF over GST control)

Question: What about the binding signal (ETV3) of the same sequence?
Answer: 1.51 fold enrichment (6-mer frequency, TF over GST control)

Question: What about the binding signal (ETV6) of the same sequence?
Answer: 1.53 fold enrichment (6-mer frequency, TF over GST control)
